# Screening data: PubChem BioAssay, NMMLSC
# Proteasome disasm = inhibitors of ATP-driven 26S proteasome dissociation, primary screen, biochemical, bead-based flow cytometry, GFP-tagged proteasome. 0.2% of 24,000 active. inhibition of disassembly, % (concentration not given with the values). anti-FLAG beads, GFP-proteasome disassembly. AID 751, 2007;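 active = inhibition of disassembly above about 33%, limit read from the data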;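 note: plate controls were ATP control with full disassembly for no effect and ATP-gamma-S intact proteasomes for full effect; higher percent means more bead fluorescence retained so stronger block of disassembly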
# Autofluor Jurkat = compound autofluorescence on Jurkat cells, primary screen, artefact control for VLA-4 allosteric ligand project, cell-based, flow cytometry | active compounds read high; 1 = vehicle-only cell background | fluorescence ratio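 (tested at 10 µM compound in the well)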 | 0.61% of 24,000 active;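 active = fluorescence ratio above 2.44, which is 1 plus 3 SD of all ratios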;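 note: green fluorescence of cells measured with 488 nm excitation and 530 nm emission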
# FPR binder = human FPR ligands by binding competition, primary screen, cell-based, FPRL1 counter-screen, flow cytometry. 0.74% of 24,000 active. FPR-expressing cells, fluorescent ligand binding. inhibition, % (no concentration beside the values). AID 440, 2006. fMet-Leu-Phe receptor (Homo sapiens), P21462;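 note: 0% = buffer wells and 100% = receptor blocker peptide wells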
# VLA-4 agonist = enhancers of LDV-FITC binding to VLA-4 integrin, primary screen, Jurkat cells, flow cytometry; activation, % at 10 µM (by protocol); Integrin alpha-4 (Homo sapiens), P13612; AID 528, 2006; 24,000 tested, under 10 active;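 active = fluorescent ligand binding to cells raised by more than 40% of the manganese-induced maximum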;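 note: 0% = ligand binding without compound and 100% = manganese-stimulated maximal binding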
# Target sequence (P13612 whole entry, looked up): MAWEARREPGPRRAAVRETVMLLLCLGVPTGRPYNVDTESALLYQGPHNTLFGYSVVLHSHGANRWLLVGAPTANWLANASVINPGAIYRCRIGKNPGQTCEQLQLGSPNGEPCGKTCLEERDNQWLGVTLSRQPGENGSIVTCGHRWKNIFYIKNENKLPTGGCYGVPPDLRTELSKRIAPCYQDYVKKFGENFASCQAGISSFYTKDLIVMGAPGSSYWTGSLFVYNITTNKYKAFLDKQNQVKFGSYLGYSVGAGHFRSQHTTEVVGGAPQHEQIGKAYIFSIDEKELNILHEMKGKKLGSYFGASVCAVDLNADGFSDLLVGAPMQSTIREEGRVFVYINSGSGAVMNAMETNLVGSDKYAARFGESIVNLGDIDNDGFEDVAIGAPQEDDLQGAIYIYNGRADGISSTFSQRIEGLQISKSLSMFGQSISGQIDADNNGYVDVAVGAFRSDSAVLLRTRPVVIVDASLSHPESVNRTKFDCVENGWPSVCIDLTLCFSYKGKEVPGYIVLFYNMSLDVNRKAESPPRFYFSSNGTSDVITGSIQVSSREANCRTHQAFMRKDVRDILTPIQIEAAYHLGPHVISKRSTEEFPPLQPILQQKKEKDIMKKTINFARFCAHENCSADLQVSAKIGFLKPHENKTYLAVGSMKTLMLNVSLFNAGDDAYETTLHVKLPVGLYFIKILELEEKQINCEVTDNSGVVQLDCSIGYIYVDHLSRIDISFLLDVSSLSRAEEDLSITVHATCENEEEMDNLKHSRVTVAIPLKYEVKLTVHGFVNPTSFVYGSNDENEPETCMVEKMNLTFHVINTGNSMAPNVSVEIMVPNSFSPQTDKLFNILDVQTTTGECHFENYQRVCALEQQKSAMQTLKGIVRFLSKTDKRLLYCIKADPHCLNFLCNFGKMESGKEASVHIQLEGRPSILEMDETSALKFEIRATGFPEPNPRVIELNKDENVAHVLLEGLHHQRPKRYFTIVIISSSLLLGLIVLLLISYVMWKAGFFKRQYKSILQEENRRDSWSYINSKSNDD
# FPRL1 binder = human FPRL1 ligands by binding competition, primary screen, cell-based, FPR counter-screen, flow cytometry. FPRL1-expressing cells, fluorescent ligand binding inhibition. N-formyl peptide receptor 2 (Homo sapiens), P25090. 0.3% of 24,000 active. inhibition, % (concentration not given with the values). AID 441, 2006;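 note: 0% = buffer alone and 100% = receptor blocker peptide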
# VLA-4 antagonist = inhibitors of LDV-FITC binding to Mn2+-activated VLA-4, primary screen, Jurkat cells; Integrin alpha-4 (Homo sapiens), P13612; LDV-FITC binding with Mn2+, flow cytometry; 100% = Mn2+-driven binding gain fully reversed; inhibition, % at 10 µM (by protocol); 0.2% of 24,000 active;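 active = inhibition above 50%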;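 note: 0% = Mn2+ stimulated cells lacking compound and 100% = ligand binding without Mn2+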
# The depositor's hits bear a star. A selection: hits, their analogues and other compounds. The true share with any hit is near 1.9%. Cut-off read from the data, not from the text of the source, unless noted: active = inhibition above about 30%; inconclusive = no clear call, values can overlap the other calls; inactive = below that.
SMILES,Proteasome disasm,Autofluor Jurkat,FPR binder,VLA-4 agonist,FPRL1 binder,VLA-4 antagonist
CC1=C(C(=O)OC(C)C)[C@]2(C(=O)N(CC(N)=O)c3ccccc32)C(C#N)=C(N)O1,-1,0.95,24,-2,50*,-4
CCCC(C)C1C(C#N)=C(N)Oc2c1c(=O)oc1ccccc21 (centres undefined),0,1.2,4,-14,-6,-5
